Compound activity (PubChem)
NCOA3 inh: SRC3 coactivator transcriptional activity inhibitors, primary screen, cell-based, luminescence | HEK293 GAL4-SRC3 luciferase reporter | inhibition, % at 3.6 µM | 0.17% of 360,000 active | AID 588352, 2011 | Nuclear receptor coactivator 3 (Homo sapiens), Q9Y6Q9;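 active means inhibition above a per-campaign cutoff, the mean of all compounds plus 3 SD, cut at about 60% in these data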;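 further: 0% = DMSO-treated cells and 100% = gossypol-treated cells at 36 µM; higher means less SRC3-driven luciferase light from the GAL4 reporter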
Efflux pump inh: inhibitors of Candida efflux pumps in yeast, primary screen, S. cerevisiae, Nile Red, multiplex | S. cerevisiae Candida pump triplex | inhibition, % at 10 µM | 0.44% of 330,000 active | AID 485275, 2010;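 active means plate passing quality check with inhibition over a set limit, or well fluorescence over plate mean plus 4 SD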;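 further: Nile Red retained in pooled yeast measured as flow cytometry median fluorescence; 0% = buffer negative control and 100% = Enniatin B positive control; higher means more Nile Red kept so more efflux inhibition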
NR2F2 inh: NR2F2 transcriptional activity inhibitors, primary screen, cell-based, luciferase reporter, HEK293T, luminescence; HEK293T NGFI-A luciferase reporter; inhibition, % at 8.6 µM; 0.7% of 370,000 active; COUP transcription factor 2 (Homo sapiens), P24468;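 active means inhibition above a per-plate cutoff, mean inhibition of test wells between control levels plus 3 SD, cut at about 38% in these data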;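 further: cells cotransfected with COUP-TFII expression vector driving the NGFI-A reporter; 0% = median of COUP-TF2 test wells and 100% = reporter-only cells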
Target sequence (P24468 whole entry, looked up): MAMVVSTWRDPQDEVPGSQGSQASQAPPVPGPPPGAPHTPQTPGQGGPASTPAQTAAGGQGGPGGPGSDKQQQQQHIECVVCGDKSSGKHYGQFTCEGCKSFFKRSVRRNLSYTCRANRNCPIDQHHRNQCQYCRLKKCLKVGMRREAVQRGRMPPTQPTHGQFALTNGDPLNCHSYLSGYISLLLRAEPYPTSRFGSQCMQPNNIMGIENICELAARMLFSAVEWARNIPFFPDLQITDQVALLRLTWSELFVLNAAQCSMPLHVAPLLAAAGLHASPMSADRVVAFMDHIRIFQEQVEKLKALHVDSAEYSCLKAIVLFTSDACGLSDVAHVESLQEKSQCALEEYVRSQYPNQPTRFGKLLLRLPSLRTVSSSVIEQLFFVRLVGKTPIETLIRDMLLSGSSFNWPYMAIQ
LRH-1 inv ag: LRH-1 (NR5A2) inverse agonists, primary screen, cell-based, luminescence, HEK293T, StAR-luciferase reporter; LRH-1 transfected, 24 h; inhibition, % at 3.6 µM; 0.13% of 360,000 active; Nuclear receptor subfamily 5 group A member 2 (Homo sapiens), O00482;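 active means inhibition above the mean inhibition of all tested compounds plus 3 SD, cut at about 73% in these data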;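 further: 0% = DMSO wells and 100% = reporter-only cells lacking LRH-1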
SRC1 inh: SRC1 coactivator transcriptional activity inhibitors, primary screen, cell-based, luminescence. AID 588354, 2011. Nuclear receptor coactivator 1 (Homo sapiens), Q15788. inhibition, % at 3.6 µM. 0.12% of 360,000 active. HEK293 GAL4-SRC1 luciferase reporter;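 active means inhibition above the campaign mean plus 3 SD, with each screening campaign given its own cutoff, cut at about 60% in these data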;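 further: 0% = DMSO treated cells and 100% = gossypol at 36 µM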
SRC2 inh: inhibition of GAL4-SRC2 driven luciferase reporter, primary screen, SRC2 inhibitor project, cell-based, luminescence; AID 651957, 2012; inhibition, % at 9 µM; HEK293 GAL4-SRC2 luciferase reporter; Nuclear receptor coactivator 2 (Homo sapiens), Q15596; 0.17% of 370,000 active;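 active means inhibition above the mean inhibition of all tested compounds plus 3 SD, set per campaign, cut at about 52% in these data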;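 further: 0% = DMSO treated cells and 100% = cells given Gossypol at 36 µM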
Gal4-VP16 ctr: Gal4-VP16 luciferase reporter inhibitors, counter-screen for COUP-TFII antagonist project, cell-based, luminescence, HEK293; shares compounds with NR2F2 inh; 25% of 2,500 active; inhibition, % at 8.5 µM; AID 687007, 2013; in the data active means inhibition above about 13%
COUP-TFII conf: NR2F2 transcriptional activity inhibitors, confirmation, cell-based, luciferase reporter, HEK293, triplicate; inhibition, % at 8.5 µM; HEK293 NGFI-A luciferase reporter, luminescence; 45% of 2,500 active; shares compounds with NR2F2 inh;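 active means mean inhibition over three repeats above a set limit taken from the earlier primary screen, cut at about 38% in these data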;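 further: 100% = cells given the luciferase reporter alone without the COUP-TF2 vector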
* marks the source's active call; other numbers are inactive results. Rows were chosen to be rich in hits. Some 1.2% of all compounds tested hit in one or more screens of this group.

How did COc1ccc(C(=O)NC2CCCc3c2cnn3-c2ccccc2F)cc1OC (centres undefined) do in these assays?
NCOA3 inh: 19; Efflux pump inh: 0; NR2F2 inh: 50*; LRH-1 inv ag: 25; SRC1 inh: -15; SRC2 inh: 15; Gal4-VP16 ctr: 11; COUP-TFII conf: 49*

What do the screens show for `Cc1ccc(NC(=O)COc2ccccc2C(N)=O)cc1S(=O)(=O)N1CCCCCC1`?
NCOA3 inh: 13; Efflux pump inh: 0; NR2F2 inh: 60*; LRH-1 inv ag: 23; SRC1 inh: 12; SRC2 inh: 41; Gal4-VP16 ctr: -7; COUP-TFII conf: 46*

What do the screens show for `CCc1cccc(CC)c1NC(=O)CSc1nc2ccc(N3C(=O)C4C5C=CC(C5)C4C3=O)cc2s1` (centres undefined)?
NCOA3 inh: 3; Efflux pump inh: 0; NR2F2 inh: 39*; LRH-1 inv ag: -1; SRC1 inh: 13; SRC2 inh: 3; Gal4-VP16 ctr: -6; COUP-TFII conf: 17

How did O=C(CCC(=O)NNC(=O)COc1ccc(Br)cc1)NCc1ccccc1 do in these assays?
NCOA3 inh: 2; Efflux pump inh: 0; NR2F2 inh: -8; LRH-1 inv ag: -7; SRC1 inh: 6; SRC2 inh: 10

Results for CN(C(=O)COc1cc(=O)n(C)c2ccccc12)c1ccc(Br)cc1 ?
NCOA3 inh: 0; Efflux pump inh: 0; NR2F2 inh: 0; LRH-1 inv ag: 1; SRC1 inh: -11; SRC2 inh: -1

What do the screens show for `COc1ccc(CN(C)C(=O)c2ccc(OCC(=O)Nc3cccc(C(F)(F)F)c3)c(OC)c2)c(OC)c1`?
NCOA3 inh: 29; Efflux pump inh: 0; NR2F2 inh: 71*; LRH-1 inv ag: 12; SRC1 inh: 7; SRC2 inh: 17; Gal4-VP16 ctr: 2; COUP-TFII conf: 59*

How did CSCCOC(=O)C1=C(C)NC(=O)NC1c1ccc2c(c1)OCO2 (centres undefined) do in these assays?
NCOA3 inh: -14; Efflux pump inh: 0; NR2F2 inh: -5; LRH-1 inv ag: -6; SRC1 inh: 8; SRC2 inh: -7

Results for O=C(CCCN1C(=O)/C(=C/c2ccccc2Cl)SC1=S)Nc1ccccn1 ?
NCOA3 inh: 15; Efflux pump inh: 0; NR2F2 inh: 40*; LRH-1 inv ag: 30; SRC1 inh: 20; SRC2 inh: 69*; Gal4-VP16 ctr: 6; COUP-TFII conf: 25

How did COc1ccc(C2C(C(C)=O)=C(C)N=c3s/c(=C\c4ccco4)c(=O)n32)c(OC)c1 (centres undefined) do in these assays?
NCOA3 inh: -2; Efflux pump inh: 0; NR2F2 inh: 7; LRH-1 inv ag: -10; SRC1 inh: -16; SRC2 inh: 2

What do the screens show for `Cn1cc(CNCc2ccc(OC(F)(F)F)cc2)c(-c2ccc3c(c2)OCCO3)n1`?
NCOA3 inh: 24; Efflux pump inh: 0; NR2F2 inh: 48*; LRH-1 inv ag: 27; SRC1 inh: 0; SRC2 inh: 13; Gal4-VP16 ctr: 7; COUP-TFII conf: 40*

What do the screens show for `O=C(Nc1cc(S(=O)(=O)N2CCCCC2)ccc1Cl)c1ccncc1`?
NCOA3 inh: 8; Efflux pump inh: 0; NR2F2 inh: 9; LRH-1 inv ag: 11; SRC1 inh: 0; SRC2 inh: 8

Results for Cc1cc(C(=O)NC2CCCc3c2cnn3-c2ccc(C)c(C)c2)n(C)n1 (centres undefined) ?
NCOA3 inh: 42; Efflux pump inh: 0; NR2F2 inh: 66*; LRH-1 inv ag: 51; SRC1 inh: 8; SRC2 inh: -9; Gal4-VP16 ctr: 2; COUP-TFII conf: 69*

Results for CCN(CC(=O)Nc1c(F)cccc1F)C(=O)CSCC(=O)Nc1cc(C)on1 ?
NCOA3 inh: 15; Efflux pump inh: 0; NR2F2 inh: 12; LRH-1 inv ag: -9; SRC1 inh: 1; SRC2 inh: 24

What do the screens show for `Nc1nc(N)c2nc(CNc3ccc(C(=O)NC(CCC(=O)O)C(=O)O)cc3)cnc2n1` (centres undefined)?
Efflux pump inh: 0

How did Cc1cc(NC(=O)CS(=O)(=O)c2cn(Cc3cccc(Br)c3)c3ccccc23)no1 do in these assays?
NCOA3 inh: 6; NR2F2 inh: 47*; LRH-1 inv ag: -8; SRC1 inh: -1; SRC2 inh: 4; Gal4-VP16 ctr: -4; COUP-TFII conf: 0

Results for CC(C)c1ccc(NC(=O)N2CCc3nc(NCc4cccc(Oc5ccccc5)c4)ncc3C2)cc1 ?
NCOA3 inh: 7; NR2F2 inh: 24; LRH-1 inv ag: 13; SRC1 inh: -15; SRC2 inh: -4

How did COc1ccc(S(=O)(=O)N(CCCN2CCOCC2)Cc2cccc(OC)c2OC)cc1 do in these assays?
NCOA3 inh: -28; Efflux pump inh: 0; NR2F2 inh: 1; LRH-1 inv ag: 16; SRC1 inh: 0; SRC2 inh: 2

How did CC(=O)c1ccc(OCC(=O)Nc2cccc(S(=O)(=O)N3CCCC3)c2)cc1 do in these assays?
NCOA3 inh: 30; Efflux pump inh: 0; NR2F2 inh: 43*; LRH-1 inv ag: 10; SRC1 inh: 4; SRC2 inh: 21; Gal4-VP16 ctr: -8; COUP-TFII conf: 13

What do the screens show for `CN(CCOc1ccc(Cl)cc1)C(=O)c1cccc(S(=O)(=O)N2CCN(c3ccccc3)CC2)c1`?
NCOA3 inh: 4; NR2F2 inh: 59*; LRH-1 inv ag: 31; SRC1 inh: 15; SRC2 inh: 30; Gal4-VP16 ctr: 6; COUP-TFII conf: 44*

How did COc1ccc(OC)c2c1C(=O)c1ccccc1C2=O do in these assays?
Efflux pump inh: 0; NR2F2 inh: 3; SRC2 inh: 5

What do the screens show for `CC(C)(C)C(=O)Nc1cc2nn(-c3ccccc3)nc2cc1Cl`?
NCOA3 inh: 81*; NR2F2 inh: 87*; LRH-1 inv ag: 83*; SRC1 inh: 82*; SRC2 inh: 73*; Gal4-VP16 ctr: 72*; COUP-TFII conf: 101*

What do the screens show for `O=C(CSCc1ccc(F)cc1)Nc1ccccc1`?
NCOA3 inh: -13; Efflux pump inh: 0; NR2F2 inh: 1; LRH-1 inv ag: -10; SRC1 inh: -4; SRC2 inh: -9

What do the screens show for `O=C(COC(=O)c1ccc2ccccc2c1)Nc1ncc(C(F)(F)F)cc1Cl`?
NCOA3 inh: 12; Efflux pump inh: 0; NR2F2 inh: 9; LRH-1 inv ag: 9; SRC1 inh: 12; SRC2 inh: -30
